Active and inactive are the calls of the source. How the source made its calls: active means hit-call score of the fitted dose curve at least 0.9, where 1 is the maximum; inactive means score below 0.9.

A short description of this test: ATG_MRE_CIS: Attagene CIS-FACTORIAL HepG2 Assay for human Metal Responsive Element (MRE) (AID 2282954). As to conditions: HepG2 MRE cis-reporter transcription, Attagene multiplex; actives raise or lower the signal. As for the experimental part:
ATG_CIS is a cell-based, multiplexed-readout assay that uses HepG2, a human liver cell line, with measurements taken at 24 hours after chemical dosing in a 24-well plate.ATG_MRE_CIS is one of 52 assay component(s) measured or calculated from the ATG_CIS assay. It is designed to make measurements of mRNA induction, a form of inducible reporter, as detected with fluorescence intensity signals by Reverse transcription polymerase chain reaction (RT-PCR) and Capillary electrophoresis technology.Data from the assay component ATG_MRE_CIS was analyzed into 1 assay endpoint. This assay endpoint, ATG_MRE_CIS, was analyzed with bidirectional fitting relative to DMSO as the negative control and baseline of activity. Using a type of inducible reporter, measures of mRNA for gain or loss-of-signal activity can be used to understand the reporter gene at the transcription factor-level as they relate to the gene MTF1. Furthermore, this assay endpoint can be referred to as a primary readout, because this assay has produced multiple assay endpoints where this one serves a reporter gene function. To generalize the intended target to other relatable targets, this assay endpoint is annotated to the dna binding intended target family, where the subfamily is zinc finger.
Human liver HepG2 cells are transiently transfected with multiple reporter transcription units (MRTUs) in 6-well plates using FuGene 6 reagent (Roche; 3 ml FuGene/1 mg DNA). The MRTU constructs are regulated by a cis-regulating element (promoter). […] A major difference between the CIS and TRANS system is that in CIS activities of endogenous TFs are measured, whereas the TRANS assay evaluates changes in activities of exogenous, chimeric NR-Gal4 proteins. […] At the end of 24 hour incubation, total RNA was isolated using TriZol reagent (Invitrogen). The isolated RNA is then reverse-transcribed using oligo(dT) primer and Mo-MLV reverse transcriptase (Invitrogen) with DNAse I (Ambion) treatment for 30 min. The one-tenth of the produced cDNA was amplified by PCR using Taq DNA polymerase (Invitrogen) and two reporter sequence-specific primers. The PCR products were fluorescently labeled by primer extension with 6-arboxyfluorescein (6-FAM) 5'-labeled reporter sequence-specific primer (2 min at 95 C, 20 s at 68 C and 10 min at 72 C) and these products were digested with 5U of HpaI (New England Biolabs) for 2h at 37 C. The fragments were purified using Qiaquick PCR columns (Qiagen), analyzed on an ABI 3130xL genetic analyzer (Applied Biosystems) with peak positions identified by using a set of X-rhodamine (ROX)-labeled MapMarker1000 molecular weight standards (BioVentures). The raw capillary electrophoresis data was processed using Attagraph software (Attagene).
Take `Cn1cc[nH]c1=S`: the call was inactive.

As for `CCCCCOC(C)=O`, the compound was called inactive.

For `CCN(CC)C(=S)SSC(=S)N(CC)CC`, the AC50 is 148 µM (active).

As for `Cn1c(=O)c2[nH]cnc2n(C)c1=O`, the compound was called inactive.

In the case of `c1ccc2ncccc2c1`, the call was inactive.

With `O=C(O)c1cccc(C[C@@H]2COc3ccc(OCc4nc5cc(F)ccc5s4)cc3[C@@H]2O)c1`, the AC50 is 154 µM (active).

For `CCc1ccc(O)c(C(C)(C)C)c1`, the compound was called inactive.

Turning to `C[C@@H](Oc1ccc(CNC(=O)c2cccnc2Oc2ccc3c(c2)OCO3)c(F)c1)C(=O)O`, the outcome was inactive.

`CCCCCCCC1CCC(=O)O1` (stereo not given): the compound was called inactive.

In the case of `CCCCCCCCCCCCCCO`, the compound was classed as inactive.

On to `O=S1(=O)CCCO1`, for which the outcome was inactive.

Turning to `C=CN1CCCC1=O`, the outcome was inactive.

On to `Cc1ncc([C@@H](CCCCCCc2ccc3c(n2)NCCC3)CC(=O)O)cn1`, for which the compound was classed as inactive.

In the case of `O=S(=O)(O)c1ccc(N=Nc2c(O)ccc3cc(S(=O)(=O)O)ccc23)cc1`, the compound was called inactive.

Consider `COS(C)(=O)=O`, for which the outcome was inactive.

Take `c1ccc(C(O[C@@H]2CCCN(CCc3ccc4c(c3)OCO4)C2)c2ccccc2)cc1`: the AC50 is 33 µM (active).

On to `FC(F)=C(F)C(F)(F)C(F)(F)C(F)(F)C(F)(F)C(F)(F)C(F)(F)F`, for which the call was inactive.

Consider `Cc1nc(-c2ccccn2)ncc1C(=O)Nn1cc(C)c2cc(F)ccc21`, for which the outcome was inactive.

With `CC[C@H](C)C(=O)O[C@H]1C[C@H](O)C=C2C=C[C@H](C)[C@H](CC[C@@H](O)C[C@@H](O)CC(=O)O)[C@H]21`, the outcome was inactive.

As to `O=c1[nH]cnc2c1ncn2[C@H]1CC[C@@H](CO)O1`, the call was inactive.

For the compound `CCOC(N)=O`, the outcome was inactive.

On to `O=C(O)[C@H](O)[C@@H](O)C(=O)O`, for which the result was inactive.

`CC(C)CCCCCCOC(=O)C1CCCCC1C(=O)OCCCCCCC(C)C` (stereo not given): the compound was called inactive.

Consider `Cc1nccn1-c1ccc(Sc2cccc(C3(C(N)=O)CCOCC3)c2)cc1`, for which the AC50 is 6.89 µM (active).

For `OC(O)(C(F)C(O)(O)C(F)(F)F)C(F)(F)F`, the compound was classed as inactive.

Turning to `O=C1CN(N=Cc2ccc([N+](=O)[O-])o2)C(=O)N1`, the compound was classed as inactive.

Consider `Cc1ccc(S(=O)(=O)NC(=O)NN2CCCCCC2)cc1`, for which the compound was called inactive.

Regarding `CCCCCCCCCC`, the call was inactive.

`OC[C@H]1O[C@@](CO)(O[C@H]2O[C@H](CO)[C@@H](O)[C@H](O)[C@H]2O)[C@@H](O)[C@@H]1O`: the call was inactive.

With `OC(Cn1cncn1)(Cn1cncn1)c1ccc(F)cc1F`, the call was inactive.

For the compound `NCC(F)(F)C(F)(F)C(F)(F)C(F)(F)F`, the compound was classed as inactive.

Regarding `CCn1nc(C)c2c1C(=O)NCC(c1ccc(O)cc1)=N2`, the outcome was inactive.

Regarding `CC(C)C(=O)Nc1ccc([N+](=O)[O-])c(C(F)(F)F)c1`, the AC50 was 100 µM (active).

Turning to `Cc1cccc(O)c1C`, the result was inactive.

Turning to `NC(=O)NN=Cc1ccc([N+](=O)[O-])o1`, the outcome was inactive.

Consider `OCCC(F)(F)C(F)(F)C(F)(F)C(F)(F)F`, for which the call was inactive.

For `c1ccc2cc3ccccc3cc2c1`, the compound was classed as inactive.

For the compound `CCCC(CCC)C(=O)O`, the outcome was inactive.

Take `O=C(N[C@H](CO)[C@H](O)c1ccc([N+](=O)[O-])cc1)C(Cl)Cl`: the compound was classed as inactive.

For the compound `O=C(Cl)C(F)(F)C(F)(F)C(F)(F)C(=O)Cl`, the compound was called inactive.

Usually AC50 stands for the concentration at which the activity in the assay is half-maximal.

These data come from PubChem BioAssay (EPA / NIEHS).
